Experimental data taken from PubChem BioAssay (NCATS).
Values joined by “and” are separate entries in the source; they are usually repeats but may differ in a detail not shown here. Equal entries are not always repeated. Results filed as inconclusive are left out. Active and inactive are the calls of the source. Unless noted, calls follow the shape of the dose curve; as a rule, active = well fitted curve in the direction sought with a large enough effect; inconclusive = small, poorly fitted or top-dose-only effect, or another doubt; inactive = no such curve, though single readings can be large; an effect the other way counts as inactive or inconclusive.

Columns and labels:
[1] = P-glycoprotein substrates identified in KB-8-5-11 adenocarcinoma cell line, qHTS therapeutic library screen (AID 1346987); also: nearly all actives have a fitted effect of over 65% in size; also: potency is read from the fitted curve at half-maximal effect
In short: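 KB-8-5-11: colchicine-selected sub-line of KB-3-1 over-expressing P-gp; assay medium lacked colchicine. 72 h drug exposure at 37 degree C, CellTiter-Glo.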

[2] = Natriuretic polypeptide receptor (hNpr1) antagonism - Pilot counterscreen GloSensor control cell line (AID 1347045; calls by dose curve; also: series mostly up to about 38 µM)
In short: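 HEK293 cells carrying the GloSensor cGMP sensor (GIP/pGS-40F) were loaded with 2% GloSensor reagent for 2 h, exposed to compounds for 30 min, and then stimulated with 50 uM sodium nitroprusside for 20 min at room temperature.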

[3] = biological target: Atrial natriuretic peptide receptor 1 (Homo sapiens) (UniProt P16066); test: Natriuretic polypeptide receptor (hNpr1) antagonism - Pilot screen (AID 1347049; calls by dose curve;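 also: agonist-evoked cGMP luminescence read 20 min after hNppA addition; series mostly up to about 58 µM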)
In short: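 HEK293 cells expressing hNpr1 and GloSensor cGMP luciferase, 1500/well, loaded with 2% GloSensor reagent 2 h, compound 30 min at room temperature; luminescence read before and 20 min after 0.1 nM hNppA stimulation.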

[4] = biological target: Atrial natriuretic peptide receptor 2 (Homo sapiens) (UniProt P20594); test: Natriuretic polypeptide receptor (hNpr2) antagonism - Pilot subtype selectivity assay (AID 1347050; calls by dose curve)
In short: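 HEK293 cells expressing hNpr2 and a GloSensor cGMP luciferase sensor, 1500/well, preloaded 2 h with 2% GloSensor reagent, compound 30 min, then 1 nM hNppC for 20 min. Antagonism from luminescence after versus baseline pre-read; LOPAC in 1:5 titrations.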

[5] = NS1 protein of Zika virus - qHTS assay to identify small molecule inhibitors in human HEK 293 cells (AID 1347053); also: nearly all actives have a fitted effect of over 55% in size; also: potency is read from the fitted curve at half-maximal effect
In short: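 Following 20 h seeding, HEK 293 cells took compound, then 1 h later ZIKV MR766 (MOI = 0.5). Incubation ran 24 h at 37 C before TR-FRET detection of NS1; a drop in signal indicates inhibition.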

[6] = biological target: T1, Tyrosine-protein phosphatase non-receptor type substrate 1 (Homo sapiens) + Leukocyte surface antigen CD47 (Homo sapiens) (UniProt P78324+Q08722); test: CD47-SIRPalpha protein protein interaction - LANCE assay qHTS validation (AID 1347057; active = well fitted curve in the direction sought with a large enough effect in the signal ratio, with a control signal flat, not every such curve was filed as active; the % refers to the signal ratio; also: series mostly up to about 38 µM)
In short: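 First, His-tagged CD47 and Eu-labelled anti-His antibody met the compound for 30 min; next, site-specifically biotinylated SIRPalpha was added for 30 min; finally streptavidin-APC was added before reading the TR-FRET ratio.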

[7] = biological target: T1, Tyrosine-protein phosphatase non-receptor type substrate 1 (Homo sapiens) + Leukocyte surface antigen CD47 (Homo sapiens); test: CD47-SIRPalpha protein protein interaction - HTRF assay qHTS validation (AID 1347058; active = well fitted curve in the direction sought with a large enough effect in the signal ratio, not every such curve was filed as active; the % refers to the signal ratio;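 also: recombinant soluble extracellular CD47 with His tag and biotinylated SIRPalpha domains; series mostly up to about 38 µM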)
In short: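 TR-FRET read (Ch1/Ch2 ratio) of soluble extracellular CD47 and Avi-biotinylated SIRPalpha domains in PBS pH 7.4 with 0.05% IGEPAL; 7-point compound titration. Sequential 30 min room-temperature steps; non-biotinylated SIRPalpha as control inhibitor.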

[8] = biological target: T1, Tyrosine-protein phosphatase non-receptor type substrate 1 (Homo sapiens) + Leukocyte surface antigen CD47 (Homo sapiens); test: CD47-SIRPalpha protein protein interaction - Alpha assay qHTS validation (AID 1347059);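 also: bead proximity luminescence from CD47 binding SIRPalpha after compound preincubation with SIRPalpha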
In short: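 Biotinylated Avi-tagged SIRPalpha (25 nM) preincubated 30 min with compound, then His-tagged CD47 (12.5 nM) added 30 min; AlphaScreen with Ni-NTA acceptor and streptavidin donor beads. PBS pH 7.4, 0.05% IGEPAL, room temperature; 7-point titrations.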

[9] = biological target: Parathyroid hormone/parathyroid hormone-related peptide receptor (Homo sapiens) (UniProt Q03431); test: qHTS for PTHR1 Agonists: Optimization Screen against the NCGC LOPAC library (AID 1347079);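 also: GloSensor cAMP luminescence in HEK-293 GP2 cells expressing human PTHR1 with IBMX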
In short: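 Compounds were tested across a qHTS titration. PTHR1-expressing GP2 cells report cAMP rises via GloSensor luminescence after 1 hr compound exposure at 37C with IBMX present.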

[10] = qHTS of pediatric cancer cell lines to identify multiple opportunities for drug repurposing: Primary screen for SJ-GBM2 cells (AID 1347091); also: potency is read from the fitted curve at half-maximal effect
In short: (§1)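 Viability measured as metabolically active cells via CellTiter-Glo luminescence following 48 hours of compound exposure, 11-point dilutions in confirmatory testing. 500-1,000 cells/well plated 5 hours before dosing; controls were DMSO and 2.3 µM bortezomib.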

[11] = qHTS of pediatric cancer cell lines to identify multiple opportunities for drug repurposing: Primary screen for SK-N-MC cells (AID 1347093); also: potency is read from the fitted curve at half-maximal effect
In short: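 Metabolically active cells were quantified by ATP-dependent luminescence (CellTiter-Glo, 15 min at room temperature) following 48 h treatment. Cells had been plated at 500-1,000 per well and settled for 5 h beforehand.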

[12] = qHTS of pediatric cancer cell lines to identify multiple opportunities for drug repurposing: Primary screen for BT-37 cells (AID 1347094); also: potency is read from the fitted curve at half-maximal effect
In short: (§2)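 Plated cells (500-1,000 per well, growth media) were allowed to settle for 5 hours, treated with compound dilutions for 48 hours, then lysed with CellTiter-Glo for 15 min at room temperature before luminescence reading.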

[13] = qHTS of pediatric cancer cell lines to identify multiple opportunities for drug repurposing: Primary screen for NB-EBc1 cells (AID 1347095); also: potency is read from the fitted curve at half-maximal effect
In short: as §2

[14] = qHTS of pediatric cancer cell lines to identify multiple opportunities for drug repurposing: Primary screen for U-2 OS cells (AID 1347096); also: nearly all actives have a fitted effect of over 50% in size
In short: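 Viability after 48 h compound treatment at 37C, 500-1,000 cells/well, read as ATP luminescence with CellTiter-Glo. Primary screens used 11-point (MIPE, 0.78 nM-46 µM) or 8-point (NPC, 0.59 nM-46 µM) final concentrations; follow-up screens used 11-point dilutions.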

[15] = qHTS of pediatric cancer cell lines to identify multiple opportunities for drug repurposing: Primary screen for Saos-2 cells (AID 1347097); also: nearly all actives have a fitted effect of over 40% in size; also: potency is read from the fitted curve at half-maximal effect
In short: as §2

[16] = P-glycoprotein substrates identified in KB-3-1 adenocarcinoma cell line, qHTS therapeutic library screen (AID 1346986); also: nearly all actives have a fitted effect of over 60% in size;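 also: potency is read from the fitted curve at half-maximal effect; potency is for cytotoxicity meaning loss of cell viability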
In short: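 Compounds were tested in dose-response against KB-3-1 and KB-8-5-11 cells at 37 degree C for 72 h, and viability was measured by luminescence. AC50 values came from curve fitting with class-based activity calls.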

[17] = qHTS of pediatric cancer cell lines to identify multiple opportunities for drug repurposing: Primary screen for TC32 cells (AID 1347089); also: nearly all actives have a fitted effect of over 60% in size; also: potency is read from the fitted curve at half-maximal effect
In short: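 Luminescent ATP read-out (CellTiter-Glo) of metabolically active TC32 cells after 48 h exposure. Concentration-response curves came from 11-point (MIPE, 0.78 nM–46 µM) or 8-point (NPC, 0.59 nM–46 µM) primary titrations; follow-up used 11 points.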

[18] = qHTS of pediatric cancer cell lines to identify multiple opportunities for drug repurposing: Primary screen for A673 cells (AID 1347092); also: nearly all actives have a fitted effect of over 45% in size; also: potency is read from the fitted curve at half-maximal effect
In short: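 Cell viability of A673 measured by CellTiter-Glo ATP luminescence after 48 hours compound exposure. Dilution series spanned 0.78 nM to 46 µM (MIPE, 11-point) or 0.59 nM to 46 µM (NPC, 8-point); bortezomib 2.3 uM positive control.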

[19] = qHTS of pediatric cancer cell lines to identify multiple opportunities for drug repurposing: Primary screen for DAOY cells (AID 1347090); also: nearly all actives have a fitted effect of over 55% in size; also: potency is read from the fitted curve at half-maximal effect
In short: as §1

Measured: Potency

T1 sequence (P78324 whole entry, looked up): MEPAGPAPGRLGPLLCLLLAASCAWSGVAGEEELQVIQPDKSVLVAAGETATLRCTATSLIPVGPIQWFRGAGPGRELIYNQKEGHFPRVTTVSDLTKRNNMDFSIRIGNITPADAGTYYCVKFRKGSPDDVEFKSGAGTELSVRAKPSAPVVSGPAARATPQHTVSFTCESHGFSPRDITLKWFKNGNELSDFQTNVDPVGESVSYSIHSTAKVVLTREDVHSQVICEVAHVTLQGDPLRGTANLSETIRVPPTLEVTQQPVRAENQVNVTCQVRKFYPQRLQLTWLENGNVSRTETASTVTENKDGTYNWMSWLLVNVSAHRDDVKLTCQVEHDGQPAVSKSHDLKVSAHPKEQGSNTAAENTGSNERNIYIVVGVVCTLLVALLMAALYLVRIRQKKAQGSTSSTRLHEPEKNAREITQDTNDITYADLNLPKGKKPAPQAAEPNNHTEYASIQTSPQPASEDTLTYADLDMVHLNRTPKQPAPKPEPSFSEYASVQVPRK
T1 sequence (Q08722 whole entry, looked up): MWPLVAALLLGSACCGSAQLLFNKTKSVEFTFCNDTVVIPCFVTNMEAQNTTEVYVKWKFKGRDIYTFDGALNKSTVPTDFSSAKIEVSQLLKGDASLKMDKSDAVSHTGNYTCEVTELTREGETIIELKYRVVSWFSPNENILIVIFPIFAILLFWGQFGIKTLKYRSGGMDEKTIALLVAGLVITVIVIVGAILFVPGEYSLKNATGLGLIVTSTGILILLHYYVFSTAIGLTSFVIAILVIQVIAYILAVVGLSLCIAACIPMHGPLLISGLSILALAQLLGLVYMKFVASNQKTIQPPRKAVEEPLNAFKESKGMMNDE
Parathyroid hormone/parathyroid hormone-related peptide receptor (Homo sapiens), sequence (Q03431 whole entry, looked up): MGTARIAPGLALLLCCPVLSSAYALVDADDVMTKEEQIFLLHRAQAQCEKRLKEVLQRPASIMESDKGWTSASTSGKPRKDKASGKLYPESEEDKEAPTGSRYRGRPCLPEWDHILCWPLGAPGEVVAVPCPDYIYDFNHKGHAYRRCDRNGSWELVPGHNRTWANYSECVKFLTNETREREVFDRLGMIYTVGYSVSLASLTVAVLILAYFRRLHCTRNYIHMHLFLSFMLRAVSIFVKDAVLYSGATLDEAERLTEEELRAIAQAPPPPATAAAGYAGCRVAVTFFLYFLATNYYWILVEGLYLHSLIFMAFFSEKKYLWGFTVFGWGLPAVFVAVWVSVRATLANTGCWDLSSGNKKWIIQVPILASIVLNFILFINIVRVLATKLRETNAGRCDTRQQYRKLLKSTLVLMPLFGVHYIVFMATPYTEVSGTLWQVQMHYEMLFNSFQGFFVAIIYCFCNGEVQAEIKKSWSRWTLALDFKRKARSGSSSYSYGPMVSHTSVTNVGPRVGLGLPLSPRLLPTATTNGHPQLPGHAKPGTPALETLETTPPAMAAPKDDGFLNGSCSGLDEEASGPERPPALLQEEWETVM
Atrial natriuretic peptide receptor 2 (Homo sapiens), sequence (P20594 whole entry, looked up): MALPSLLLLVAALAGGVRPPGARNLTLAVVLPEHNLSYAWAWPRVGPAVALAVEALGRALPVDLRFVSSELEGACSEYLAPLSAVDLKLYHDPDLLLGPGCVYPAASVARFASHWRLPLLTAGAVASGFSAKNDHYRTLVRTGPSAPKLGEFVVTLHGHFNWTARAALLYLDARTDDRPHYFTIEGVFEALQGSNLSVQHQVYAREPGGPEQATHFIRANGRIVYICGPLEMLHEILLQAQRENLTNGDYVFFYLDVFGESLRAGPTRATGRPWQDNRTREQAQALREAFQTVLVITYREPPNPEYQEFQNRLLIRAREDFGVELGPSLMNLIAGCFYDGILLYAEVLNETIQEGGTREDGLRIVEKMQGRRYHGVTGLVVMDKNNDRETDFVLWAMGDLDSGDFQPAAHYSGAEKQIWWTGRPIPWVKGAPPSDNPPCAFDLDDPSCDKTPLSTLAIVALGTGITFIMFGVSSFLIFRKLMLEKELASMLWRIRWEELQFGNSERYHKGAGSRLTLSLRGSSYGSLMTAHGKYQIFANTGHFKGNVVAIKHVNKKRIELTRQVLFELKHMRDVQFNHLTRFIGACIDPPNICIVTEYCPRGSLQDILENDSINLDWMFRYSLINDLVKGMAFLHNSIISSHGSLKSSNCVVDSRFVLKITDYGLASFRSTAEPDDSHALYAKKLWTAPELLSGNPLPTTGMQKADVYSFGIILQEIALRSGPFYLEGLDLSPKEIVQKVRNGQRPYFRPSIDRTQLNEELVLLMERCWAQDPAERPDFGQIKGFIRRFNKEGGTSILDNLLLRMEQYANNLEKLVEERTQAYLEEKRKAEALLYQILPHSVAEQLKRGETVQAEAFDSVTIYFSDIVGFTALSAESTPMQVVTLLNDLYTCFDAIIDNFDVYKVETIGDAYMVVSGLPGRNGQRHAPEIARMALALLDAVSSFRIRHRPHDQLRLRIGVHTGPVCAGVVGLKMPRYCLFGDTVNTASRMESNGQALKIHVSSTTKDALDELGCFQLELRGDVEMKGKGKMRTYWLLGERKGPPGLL
Atrial natriuretic peptide receptor 1 (Homo sapiens), sequence (P16066 whole entry, looked up): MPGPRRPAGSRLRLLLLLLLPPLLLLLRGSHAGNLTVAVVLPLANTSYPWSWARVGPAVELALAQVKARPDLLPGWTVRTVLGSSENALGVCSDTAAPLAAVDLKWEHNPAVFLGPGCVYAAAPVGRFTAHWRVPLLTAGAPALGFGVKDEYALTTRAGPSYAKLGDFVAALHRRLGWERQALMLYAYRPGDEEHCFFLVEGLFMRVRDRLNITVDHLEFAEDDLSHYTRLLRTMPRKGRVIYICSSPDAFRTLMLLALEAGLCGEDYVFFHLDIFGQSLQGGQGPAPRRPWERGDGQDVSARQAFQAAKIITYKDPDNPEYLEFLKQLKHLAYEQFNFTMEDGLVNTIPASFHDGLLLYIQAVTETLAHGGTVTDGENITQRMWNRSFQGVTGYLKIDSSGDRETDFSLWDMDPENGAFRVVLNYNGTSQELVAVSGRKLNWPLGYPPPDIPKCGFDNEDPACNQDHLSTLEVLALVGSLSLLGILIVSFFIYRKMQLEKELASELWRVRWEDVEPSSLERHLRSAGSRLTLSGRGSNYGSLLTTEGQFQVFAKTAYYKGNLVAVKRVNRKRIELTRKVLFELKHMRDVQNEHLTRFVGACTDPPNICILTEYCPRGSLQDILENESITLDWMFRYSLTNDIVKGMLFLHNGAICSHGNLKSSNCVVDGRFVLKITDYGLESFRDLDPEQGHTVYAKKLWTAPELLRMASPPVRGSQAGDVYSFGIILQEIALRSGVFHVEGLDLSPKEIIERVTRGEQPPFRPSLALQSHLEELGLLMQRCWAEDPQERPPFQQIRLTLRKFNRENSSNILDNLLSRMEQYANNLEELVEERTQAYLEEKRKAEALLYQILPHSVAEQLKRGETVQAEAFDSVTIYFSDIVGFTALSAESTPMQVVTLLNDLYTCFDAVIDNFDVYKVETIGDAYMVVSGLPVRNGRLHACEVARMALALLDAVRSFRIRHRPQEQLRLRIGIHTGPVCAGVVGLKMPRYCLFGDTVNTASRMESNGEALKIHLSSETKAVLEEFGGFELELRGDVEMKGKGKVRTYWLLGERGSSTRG

C=CCc1cccc(C=NNC(=O)CN2CCN(Cc3ccccc3)CC2)c1O
active: [1] 10.5 µM | [5] 13.2 µM | [10] 6.62 µM | [11] 11.8 µM | [12] 9.68 µM | [13] 5.9 µM | [15] 5.9 µM
not listed: [16] | [17] | [18] | [19]
inactive: all other assays above

Cc1ccc(NC(=O)c2ccc(CN3CCN(C)CC3)cc2)cc1Nc1nc(-c2cccnc2)cs1
inactive: [16] | [17] | [13]
active: [18] 11.8 µM | [12] 24.3 µM

CN1CC(=O)NC1=NC(=O)Nc1cccc(Cl)c1
inactive: [1] | [5] | [17] | [19] | [10] | [18] | [12] | [14]
active: [13] 20.9 µM

O=C(NC[C@H](O)CO)c1ccncc1Nc1ccc(I)cc1F
inactive: [16] | [17] | [10]
active: [11] 5.26 µM

O=C1NC(=O)C(c2cnc3ccccn23)=C1c1cn2c3c(cccc13)CN(C(=O)N1CCOCC1)CC2
inactive: [14]
active: [16] 5.8 µM | [5] 0.59 µM | [19] 0.0235 µM | [10] 0.0235 µM | [11] 0.0235 µM | [12] 19.3 µM | [13] 0.0166 µM

CNC1CCC(N(Cc2cccc(-c3ccncc3)c2)C(=O)c2sc3ccccc3c2Cl)CC1 (stereo unspecified)
active: [1] 11.8 µM and 20.6 µM | [5] 9.35 µM | [10] 23.5 µM | [18] 14.8 µM | [11] 23.5 µM | [12] 24.3 µM | [13] 26.4 µM | [15] 26.4 µM
inactive: [17] | [19] | [14]

COc1ccc(Cn2ccc3ccc(C(=O)NO)cc32)cc1
inactive: [16] | [17] | [10] | [15]
active: [18] 14.8 µM | [11] 5.9 µM | [13] 8.33 µM

CC[C@H](C=C[C@@H](C)[C@H]1CC[C@H]2[C@@H]3CC=C4C[C@@H](O)CC[C@]4(C)[C@@H]3CC[C@]12C)C(C)C
inactive: [1] | [5] | [17] | [19] | [10] | [18] | [12] | [13] | [14] | [15]

Cc1cc(C(C)Nc2ccccc2)c2nc(N3CCOCC3)cc(=O)n2c1 (stereo unspecified)
active: [18] 0.935 µM
inactive: [16] | [5] | [17] | [13] | [14]

COc1ccc(-c2cc3nccn3c(Nc3ncccc3C(N)=O)n2)cc1OC
active: [16] 6.51 µM | [10] 1.18 µM | [18] 1.48 µM | [11] 1.66 µM | [13] 2.64 µM | [15] 1.05 µM
inactive: [5] | [17]

CN[C@@H]1[C@@H](O)[C@@H](O[C@@H]2[C@@H](O)[C@H](O[C@H]3O[C@H](CN)[C@@H](O)[C@H](O)[C@@H]3O)[C@@H](N)C[C@@H]2NC(=O)[C@@H](O)CN)OC[C@]1(C)O
inactive: [1] | [5] | [17] | [19] | [10] | [18] | [12] | [13] | [14] | [15]

CN[C@@H](C)[C@H]1[C@H](O)C[C@@]2(C)[C@@H]3CC[C@H]4C(C)(C)[C@@H](NC)CC[C@@]45C[C@@]35CC[C@]12C
inactive: [16] inactive [at 9.29 µM] | [5] | [17] | [10] | [12] | [13] | [14] | [15]

Cc1ccc(C(=O)N(CCCN)[C@@H](c2nc3cc(Cl)ccc3c(=O)n2Cc2ccccc2)C(C)C)cc1
active: [1] 0.118 µM | [17] 0.0165 µM | [19] 0.0015 µM | [10] 0.001 µM | [18] 0.001 µM | [11] 0.0017 µM | [13] 0.001 µM | [15] 0.001 µM
inactive: [5] | [14]
